Our source for the outcome values is PubChem BioAssay AID2283364 (EPA ToxCast).

Results filed as inconclusive are left out. Active and inactive are the calls of the source. Rule for the calls: active = hit-call score of the fitted dose curve at least 0.9, where 1 is the maximum; inconclusive = response in the unintended direction; inactive = score below 0.9.

In the assay the target is human FK-506 Binding Protein (FKBP12), FKBP1A (gene 2280) (UniProt P62942). Description: NVS_OR_hFKBP12: NovaScreen (NVS) Nuclear Receptor Binding Assay for human FK-506 Binding Protein (FKBP12). Here is the method: NVS_OR_hFKBP12 is a biochemical, single-readout assay that uses extracted gene-proteins from E. coli in a cell-free assay. Measurements were taken 0.75 hour after chemical dosing in a 48-well plate.NVS_OR_hFKBP12 is one of one assay component(s) measured or calculated from the NVS_OR_hFKBP12 assay. It is designed to make measurements of radioligand binding, a form of binding reporter, as detected with scintillation counting signals by Filter-based radiodetection technology.Data from the assay component NVS_OR_hFKBP12 was analyzed into 1 assay endpoint. This assay endpoint, NVS_OR_hFKBP12, was analyzed in the positive analysis fitting direction relative to DMSO as the negative control and baseline of activity. Using a type of binding reporter, loss-of-signal activity can be used to understand changes in the binding as they relate to the gene FKBP1A. Furthermore, this assay endpoint can be referred to as a primary readout, because the performed assay has only produced 1 assay endpoint. To generalize the intended target to other relatable targets, this assay endpoint is annotated to the misc protein intended target family, where the subfamily is chaperone.
Chain of human FK-506 Binding Protein (FKBP12), FKBP1A (gene 2280) (P62942 whole entry, looked up): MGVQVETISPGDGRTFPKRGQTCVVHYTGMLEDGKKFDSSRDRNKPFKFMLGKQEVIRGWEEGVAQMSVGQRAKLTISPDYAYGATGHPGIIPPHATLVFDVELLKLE
Binding assays used specific radioligands (tritiated, iodinated) with non-radioactive competitive displacement ligands in agonist or antagonist protocols (as indicated) and various reference compounds and inhibitors to titrate specific binding to receptors and transporters. Most enzyme assays (CYPs, kinases, phosphatases, proteases, HDACs) used recombinant protein and specific substrates (fluorescence mostly, some colorimetric and radioactive) and inhibitors, followed by a biochemical separation of substrate and product. All assays for the biochemical HTS were initially run in duplicate at a single concentration (10 uM for CYP450 assays and 25 uM for all others). Assay-chemical combinations meeting a pre-defined threshold (e.g., 30% inhibition and other criteria defined below) were then run in singleton concentration-response format with maximum concentration of 20 uM for CYPs and 50 uM for all others. Each assay was run with positive and negative controls, and concurrent controls on every plate. The follow-up (secondary) screen tested active chemical-pairs in concentration series, as well as a few additional assays not tested in the primary screen, some selected negative inactives, and several cases re-run in the concentration series for confirmatory purposes.
With `Cc1ccc(O)cc1`, the outcome was inactive.
For `c1ccc2ccccc2c1` the value was “inactive”; for `CCCCCCCCCCCC(=O)OC`, “inactive”; for `COC(=O)c1ccccc1S(=O)(=O)NC(=O)Nc1nc(OC(F)F)cc(OC(F)F)n1`, “inactive”.
For `CCc1ccc(O)c(C(C)(C)C)c1`, the molecule was classed as inactive.
